CRFBP-R2 block: antagonists of CRF-BP/CRF-R2 complex, primary screen, cell-based, HEK293, calcium dye fluorescence, uHTS; AID 588475, 2011; CRF-induced calcium fluorescence; hit rate 0.59% among 350,000; inhibition, % at 11.8 µM;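 active means inhibition of the ligand-induced calcium signal above about 50% at the single tested concentration, limit read from the data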
PfGluPho inh: PfG6PD enzyme inhibitors, primary screen, biochemical, fluorescence intensity, uHTS; inhibition, % at 20 µM; PfGluPho enzyme, NADPH resazurin-diaphorase fluorescence; glucose-6-phosphate dehydrogenase-6-phosphogluconolactonase (Plasmodium falciparum 3D7); hit rate 0.78% among 350,000; AID 504690, 2011;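 active means inhibition reaching at least a set limit at 20 µM in the primary screen, cut at about 59% in these data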;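 further: 0% = DMSO wells with substrate and 100% = DMSO wells lacking glucose-6-phosphate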
CRFR2-BP ag: agonists of CRF-BP/CRF-R2 complex, primary screen, cell-based, HEK293, calcium dye fluorescence, uHTS | CRF-binding protein / CRF receptor 2 complex (human) | calcium dye fluorescence (FLIPR); percent of saturating CRF peptide response | activation, % at 13.2 µM | hit rate 0.46% among 350,000 | AID 588473, 2011;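 active means activation of at least 50%, plus an integration ratio under a set limit after plate pattern correction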;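 further: plate controls were neutral control wells without compound for no effect and CRF at EC100 for full effect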
H9c2 protect: cardioprotection against H2O2-induced cell death, primary screen, uHTS, H9c2 cells, ATPLite luminescence; H9c2 cardiomyocytes, H2O2 injury protection, 2 h; protection from H2O2 cell death, % at 20 µM; hit rate 0.63% among 360,000; AID 588492, 2011;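 active means compounds giving at least 50% protection of heart cells from peroxide-induced death in the single-dose screen, raw or plate-pattern-corrected value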;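 further: 0% = DMSO wells with peroxide and 100% = DMSO wells without peroxide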
FAS-TE inh: FAS thioesterase domain inhibitors, primary screen, biochemical, fluorescence intensity, uHTS; Fatty acid synthase (Homo sapiens), P49327; recombinant FAS-TE, OMFH fluorogenic substrate, fluorescence endpoint; inhibition, % at 15 µM; hit rate 0.67% among 360,000; AID 602261, 2012;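 active means compounds whose normalised, plate-corrected inhibition of enzyme fluorescence in the single-dose primary screen is 50% or more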;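 further: 0% = DMSO with enzyme and 100% = substrate without enzyme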
aDG glyco act: activators of alpha-DG glycosylation, primary screen, uHTS, Pro5-aDG cells, AlphaScreen; alpha-DG glycosylation AlphaScreen (IIH6); 0% Pro5, 100% B10-LARGE cell signal; activation, % at 10 µM; hit rate 0.22% among 360,000; AID 624168, 2012;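 active means activation of at least 8% versus controls, or a plate z-score of at least 8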;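 further: Pro5 are CHO cells carrying HIG-tagged alpha-DG that lacks glycosylation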
* = called active by the depositor; nt = not tested or not shown. An excerpt weighted towards active compounds, which were near 3.2% of everything screened.

SMILES	CRFBP-R2 block	PfGluPho inh	CRFR2-BP ag	H9c2 protect	FAS-TE inh	aDG glyco act
O=C(CCCn1nnnc1CN1CCOCC1)N1CCN(c2ccccc2F)CC1	-11	3	2	3	-5	0
O=S(=O)(NC1CCCC1)c1ccc(S(=O)(=O)NC2CCCC2)cc1	-71	15	56*	-6	-4	0
CC(C)(C)N1CCC1CN (stereo unspecified)	-22	9	0	1	-6	0
CCOc1ccc2[nH]c(=O)c(CN(CCO)C(c3nnnn3C3CCCCC3)C(C)C)cc2c1 (stereo unspecified)	-52	15	24	103*	-7	0
Cc1ccnc(NC(=O)c2cccc(S(=O)(=O)N3CCCC3)c2)c1	73*	-2	-1	-2	-2	0
COc1cccc2c1Oc1ncccc1N(C(=O)CCC(=O)NCc1ccccc1F)C2	8	0	-1	0	-5	0
COc1cccc(/C=N\NC(=O)C2C(=O)NCC2c2ccccc2)c1O (stereo unspecified)	-10	-53	14	72*	0	1
COc1ccc([N+](=O)[O-])cc1NCc1ccccc1	98*	20	-4	-9	25	1
C[C@H](CO)N1C[C@H](C)[C@@H](CN(C)C(=O)c2ccc3ccn(C)c3c2)OCc2cn(nn2)CCCC1=O	63*	-13	0	-4	-6	0
Cc1ccc(OCC(=O)NNC(=S)NC(=O)C(C)(C)C)c(Br)c1	-19	-40	84*	-1	-2	0
Oc1ccccc1C=NN=Cc1c(O)ccc2ccccc12	-116	-7	144*	-4	3	0
COc1ccc(C(C(=O)NCC2CCCO2)N(Cc2cccs2)C(=O)c2snc(C(N)=O)c2N)cc1OC (stereo unspecified)	-11	-10	-1	30	0	0
Cc1cc(CNC(=O)COC(=O)Cn2[nH]c(=O)c3ccccc3c2=O)cc(C)c1O	11	-8	-1	104*	-4	0
C/C(=N\NC(=O)c1ccc(NS(=O)(=O)c2cccs2)cc1)c1ccncc1	1	-8	-2	6	-5	0
Cc1cc(NC(=O)CSc2nnc(-c3ccncc3)n2N)ccc1Br	-22	6	-1	2	-8	0
O=C(NC(Nc1nc2ccc([N+](=O)[O-])cc2s1)(C(F)(F)F)C(F)(F)F)c1cccnc1	60*	4	57*	-35	4	0
CCOC(=O)c1ccc(N=c2sc(C(=O)OC)cc(=O)n2Cc2ccco2)cc1	-3	33	1	-16	3	0
COc1ccccc1N1C(=O)C2C(C(=O)c3ccccc3)=NN(c3ccccc3)C2C1=O (stereo unspecified)	-35	-2	38	-4	40	0
O=c1c2ccccc2oc2cc(C#Cc3ccccn3)ccc12	-1	2	0	-11	1	0
C=CCOC(=O)COc1ccc2c3c(c(=O)oc2c1)CCCC3	-6	11	2	87*	12	0
Cc1ccc(C2C(C(=O)c3cccs3)=C(O)C(=O)N2c2nnc(C)s2)cc1 (stereo unspecified)	-75	-2	134*	2	-25	0
CC[C@@H]1[C@H]2CCCC(=O)N3CC[C@@H](C[C@@H]1Nc1ccccc1)[C@@H]23	1	14	-1	-1	2	0
CCOC(=O)C1CCN(C(=O)Nc2ccc3oc(C)nc3c2)CC1	12	17	-2	1	-5	0
CC(Oc1ccc(Br)cc1)C(=O)N1CCc2ccccc21 (stereo unspecified)	-164	-6	222*	6	21	0
O=C(CSc1nc2ccccc2c(=O)[nH]1)N1CCOCC1	27	13	1	67*	-6	0
CCc1nnc(NS(=O)(=O)c2ccc(NC(=S)NC(=O)/C=C/c3ccccc3)cc2)s1	56*	-10	-1	-4	27	0
Cc1cccc(N(C(=O)CNC(=O)c2ccco2)C(C(=O)NCC2CCCO2)c2ccccc2)c1 (stereo unspecified)	6	4	0	21	-6	-1

Assay outcomes (PubChem)
